PubChem BioAssay (Tox21)
Inconclusive results are not listed. Activity calls are given as the source filed them. Unless noted, calls follow the shape of the dose curve; as a rule, active = well fitted curve in the direction sought with a large enough effect in the repeat runs; inconclusive = weak or mixed curves; inactive = no such curve, though single readings can be large; an effect the other way counts as inactive or inconclusive.

How the values were obtained:
[1] = qHTS assay to identify small molecule antagonists of the estrogen related receptor (ERR) signaling pathway - cell viability counter screen (AID 1224818);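 also: series mostly up to about 46 µM; viability measured after 17.5 h of compound exposure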
Method in brief: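 Here, ERR cells are plated at 2,000 cells per well, allowed 6 h to attach, and treated with compounds in DMSO for 17.5 h at 37 C. CellTiter-Fluor is then added and fluorescence read after 30 min.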

[2] = qHTS assay to identify small molecule antagonists of the estrogen related receptor (ERR) signaling pathway (AID 1224819;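 also: luminescence from an ERR-driven luciferase reporter measured with One-Glo reagent; series mostly up to about 46 µM; nearly all actives have a fitted effect of over 50% in size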)
Method in brief: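 LOPAC library screened for antagonism as reduced One-Glo luminescence in ERR reporter cells (2,000/well). Compounds were added after 6 h pre-incubation and left 18 h at 37C; reading followed a 30 min room-temperature reagent step.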

[3] = qHTS assay to identify small molecule agonists of the estrogen related receptor (ERR) signaling pathway (AID 1224820)
Method in brief: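 ERR reporter cells (NTP line) plated 2,000/well, incubated 6 h at 37 C/5% CO2, then pinned with compounds in DMSO and held 18 h at 37 C. One-Glo added; luminescence read after 30 min at room temperature.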

[4] = system: estrogen-related receptor alpha (ERRalpha) with PGC-1alpha coactivator, human; test: qHTS assay to identify small molecule antagonists of the estrogen related receptor signaling pathway with the pleiotropic PPARgamma coactivator (PGC) (AID 1224821; calls by dose curve;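 also: series mostly up to about 46 µM; lower luminescence signal means antagonism of PGC/ERR signalling; nearly all actives have a fitted effect of over 50% in size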)
Method in brief: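 Cells engineered for PGC/ERR signalling (line from NTP) were plated 6 h at 37 C/5% CO2, then exposed to DMSO-dissolved compound for 18 h at 37 C. Luciferase activity was read by One-Glo luminescence after 30 min at room temperature.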

[5] = qHTS assay to identify small molecule antagonists of the estrogen related receptor signaling pathway with the pleiotropic PPARgamma coactivator (PGC) cell viability counter screen (AID 1224822;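 also: series mostly up to about 46 µM; viability read after 17.5 h compound exposure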)
Method in brief: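 qHTS format, DMSO compound stocks pin-transferred onto PGC/ERR cells 6 h after plating; 17.5 h exposure at 37 C, then CellTiter-Fluor fluorescence.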

[6] = qHTS assay to identify small molecule agonists of the estrogen related receptor signaling pathway with the pleiotropic PPARgamma coactivator (PGC) (AID 1224823)
Method in brief: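 PGC/ERR reporter cells were seeded, rested 6 h at 37 C/5% CO2, then exposed to compounds in DMSO by pin transfer for 18 h at 37 C. Luciferase activity was read as luminescence after One-Glo reagent and 30 min at room temperature.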

Measured: Potency

NC(=O)CC[C@H](N)C(=O)O
inactive: all assays above

O=C1c2c(O)cc(O)cc2OC(c2ccc(O)c(O)c2)C1O (configuration not stated)
inactive: all assays above

O=c1onc2n1-c1cc(Br)ccc1OC2
inactive: all assays above

CCCN(CCc1ccccc1)C1CCc2c(O)cccc2C1 (configuration not stated)
not listed: [6]
inactive: all other assays above

COc1ccccc1N1CCN(CCCCN2C(=O)c3ccccc3C2=O)CC1
inactive: all assays above

NC1CCN(O)C1=O (configuration not stated)
inactive: all assays above

C[N+]1(CCCCC[N+]2(C)CCCC2)CCCC1
inactive: all assays above

Oc1ccc(C2CNCc3sccc32)cc1O (configuration not stated)
inactive: all assays above

C#CCn1c(=O)c2c(ncn2C)n(C)c1=O
inactive: all assays above

C=CCn1c(=O)c2c(nc(-c3ccc(S(=O)(=O)O)cc3)n2C)n(C)c1=O
inactive: all assays above

NCC(O)C1CCCCCCC1 (configuration not stated)
inactive: all assays above

CC1C(=O)N(C)C(=O)c2nc[nH]c21 (configuration not stated)
inactive: all assays above

Nc1ncnc2c1nc(Br)n2C1OC2COP(=O)(O)O[C@@H]2C1O (some centres not stated)
inactive: all assays above

N[C@@H](Cc1cnc[nH]1)C(=O)O
inactive: all assays above

N[C@@H](CS(=O)O)C(=O)O
inactive: all assays above

CNc1ncnc2c1ncn2[C@@H]1O[C@H](CO)C(O)[C@H]1O (some centres not stated)
not listed: [6]
inactive: all other assays above

NC(N)=NCCCCN=C(N)N
inactive: all assays above

Cc1nc2n(c(=O)c1CCN1CCC(c3noc4cc(F)ccc34)CC1)CCCC2O (configuration not stated)
not listed: [6]
inactive: all other assays above

CCCCCCCCCCC/C=C\C(C)(C)/C=C\CCCC(=O)O
inactive: all assays above

O=C(O)c1cc2cc(Cc3cccnc3)ccc2o1
inactive: all assays above

O=c1[nH]c2cc([N+](=O)[O-])c([N+](=O)[O-])cc2[nH]c1=O
inactive: all assays above

O=c1cc(O)cc(/C=C/c2ccc(O)c(O)c2)o1
inactive: all assays above

O=C(O)c1cc(=O)cc(C(=O)O)[nH]1
inactive: all assays above

NCCCCCCCCCCN
inactive: all assays above

Cc1ccc([N+](=O)[O-])cc1S(=O)(=O)N(C)C
inactive: all assays above

COc1ccccc1N1CCN(CCCNc2c(C)c(=O)n(C)c(=O)n2C)CC1
inactive: all assays above

O=C(c1ccc(OCCCc2cnc[nH]2)cc1)C1CC1
inactive: all assays above

CCCC(CCC)C(=O)OC1CC2CCC(C1)[N+]2(C)C (configuration not stated)
inactive: all assays above

NCCSSCCN
inactive: all assays above

CCCCS(=N)(=O)CCC(N)C(=O)O (configuration not stated)
inactive: all assays above
